Assay results published in PubChem BioAssay AID1347074 (Center for Chemical Genomics, University of Michigan, 2019).
Screen size: about 47,000 compounds; about 2,800 (6%) were called active. No stated cut-off is given here; in the data, active means z-score above about 3 (passing the limit was not always enough); inactive means the rest. Only a selection was taken, and actives are over-represented in it overall.

Molecular target: Endoribonuclease Dicer (Homo sapiens) (UniProt Q9UPY3)
Test: inhibitors of Dicer pre-microRNA processing, primary screen, biochemical, cat-ELCCA, chemiluminescence (AID 1347074);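 further: plate controls were vehicle for no effect and no enzyme for full effect; higher signal means more uncleaved substrate so more Dicer inhibition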
Details: cat-ELCCA pre-miR-21 Dicer processing, at 25 µM, stronger effect = higher value

Endoribonuclease Dicer (Homo sapiens), sequence (Q9UPY3 whole entry, looked up): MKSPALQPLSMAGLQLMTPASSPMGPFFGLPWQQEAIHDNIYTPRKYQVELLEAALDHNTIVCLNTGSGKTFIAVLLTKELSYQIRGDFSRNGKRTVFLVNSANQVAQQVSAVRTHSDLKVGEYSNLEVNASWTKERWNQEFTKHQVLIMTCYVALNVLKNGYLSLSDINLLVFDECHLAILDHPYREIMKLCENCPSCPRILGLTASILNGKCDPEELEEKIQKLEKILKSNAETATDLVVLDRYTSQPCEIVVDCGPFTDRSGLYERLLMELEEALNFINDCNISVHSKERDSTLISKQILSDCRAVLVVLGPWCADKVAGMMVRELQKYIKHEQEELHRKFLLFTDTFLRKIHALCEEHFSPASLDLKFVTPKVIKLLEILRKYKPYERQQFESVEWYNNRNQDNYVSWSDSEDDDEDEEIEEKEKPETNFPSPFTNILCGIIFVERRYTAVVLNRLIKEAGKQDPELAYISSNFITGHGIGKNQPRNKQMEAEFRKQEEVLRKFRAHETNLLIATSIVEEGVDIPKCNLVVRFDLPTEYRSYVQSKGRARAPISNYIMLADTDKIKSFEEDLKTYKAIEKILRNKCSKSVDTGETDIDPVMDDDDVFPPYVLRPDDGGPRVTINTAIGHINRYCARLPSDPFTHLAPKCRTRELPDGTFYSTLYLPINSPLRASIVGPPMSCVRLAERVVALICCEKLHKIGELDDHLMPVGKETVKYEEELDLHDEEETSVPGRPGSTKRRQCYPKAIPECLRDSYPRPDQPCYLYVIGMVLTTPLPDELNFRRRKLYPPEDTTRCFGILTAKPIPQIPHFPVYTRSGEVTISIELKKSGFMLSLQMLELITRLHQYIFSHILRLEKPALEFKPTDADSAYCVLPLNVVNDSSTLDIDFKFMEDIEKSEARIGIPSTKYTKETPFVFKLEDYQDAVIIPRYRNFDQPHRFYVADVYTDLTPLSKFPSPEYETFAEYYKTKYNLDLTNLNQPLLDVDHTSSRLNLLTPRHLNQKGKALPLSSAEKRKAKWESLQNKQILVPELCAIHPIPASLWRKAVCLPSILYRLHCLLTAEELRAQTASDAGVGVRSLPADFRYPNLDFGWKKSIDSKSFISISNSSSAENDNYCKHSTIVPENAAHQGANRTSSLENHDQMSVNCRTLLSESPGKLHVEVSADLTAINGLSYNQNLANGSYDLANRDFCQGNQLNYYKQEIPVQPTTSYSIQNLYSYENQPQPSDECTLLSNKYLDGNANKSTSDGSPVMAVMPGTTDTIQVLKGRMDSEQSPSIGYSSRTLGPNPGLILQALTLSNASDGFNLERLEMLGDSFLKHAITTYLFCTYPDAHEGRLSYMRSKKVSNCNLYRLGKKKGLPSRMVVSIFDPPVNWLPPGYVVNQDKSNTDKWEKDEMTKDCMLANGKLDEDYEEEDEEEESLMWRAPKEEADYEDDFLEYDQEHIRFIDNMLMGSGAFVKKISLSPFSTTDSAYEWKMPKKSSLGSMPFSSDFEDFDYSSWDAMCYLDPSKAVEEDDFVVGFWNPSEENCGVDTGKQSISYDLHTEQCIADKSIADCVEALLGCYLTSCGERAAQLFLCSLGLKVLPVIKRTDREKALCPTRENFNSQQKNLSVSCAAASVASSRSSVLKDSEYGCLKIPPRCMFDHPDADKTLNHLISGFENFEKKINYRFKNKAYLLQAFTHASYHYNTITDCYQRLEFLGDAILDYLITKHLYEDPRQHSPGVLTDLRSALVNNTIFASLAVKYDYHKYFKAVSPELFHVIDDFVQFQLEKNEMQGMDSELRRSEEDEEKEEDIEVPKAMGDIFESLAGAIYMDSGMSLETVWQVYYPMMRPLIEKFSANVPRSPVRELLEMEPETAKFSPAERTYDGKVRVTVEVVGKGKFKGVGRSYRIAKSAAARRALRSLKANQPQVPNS

Structure (SMILES)	z-score
O=C1CC(c2ccccc2)Cc2nc(N3CCN(Cc4ccc5c(c4)OCO5)CC3)ncc21 (stereo unspecified)	-1.59 (inactive)
CC1(C)S[C@@H]2[C@H](NC(=O)COc3ccccc3)C(=O)N2C1C(=O)O (stereo partly specified) (tested in a mixture with another compound)	-0.17 (inactive)
N#C/C(=C\N1CCc2ccccc21)C(=O)c1cccc(C(F)(F)F)c1	-2.08 (inactive)
O=C(NCCC(O)C(=O)O)OCc1ccccc1 (stereo unspecified)	-1.43 (inactive)
CCCNC(=O)NNC(=O)Cn1nnc(N2CCOCC2)n1	11.9 (inactive)
O=C(O)C1CC(=O)N(Cc2ccccc2Cl)C1 (stereo unspecified)	-1.02 (inactive)
O=c1oc2cc(S(=O)(=O)N3CCCCC3)ccc2c2ccc(S(=O)(=O)N3CCCCC3)cc12	1.67 (inactive)
O=C1CC(NCC2CCCCC2)C(=O)N1c1ccccc1 (stereo unspecified)	3.63 (active)
Oc1c(C(Nc2ccccn2)c2ccncc2)ccc2cccnc12 (stereo unspecified)	1.37 (inactive)
O=C1CC(Cc2ccc(Cl)cc2)C(=O)N1c1ccccc1 (stereo unspecified)	0.01 (inactive)
N#CC1=C(N)Oc2cc(O)ccc2C1c1cccc(Br)c1 (stereo unspecified)	-2.59 (inactive)
O=C(N/C=C/c1ccsc1)Nc1cc(C(F)(F)F)cc(C(F)(F)F)c1	0.88 (inactive)
CCc1ccc(C2C(C(=O)OC)=C(C)NC3=C2C(=O)CC(C)(C)C3)cc1 (stereo unspecified)	0.1 (inactive)
COC(NC(=O)c1ccccc1)(C(F)(F)F)C(F)(F)F	-0.72 (inactive)
Cc1cccc(C)c1NC(=S)N1CCc2ccccc2C1	-2.91 (inactive)
COc1cccc(N2C(=O)C3ON(c4ccccc4)C(c4ccco4)C3C2=O)c1 (stereo unspecified)	1.03 (inactive)
CCOC(=O)Cn1c(Sc2nc3c(c(=O)n(C)c(=O)n3C)n2C)nc2ccccc21	2.22 (inactive)
CC1=C(C(=O)OCC2CCCO2)C(c2cccs2)C2=C(CC(c3cccs3)CC2=O)N1 (stereo unspecified)	1.27 (inactive)
O=C1/C(=C/c2ccc(Cl)cc2)CCC/C1=C\c1ccc(Cl)cc1	-1.13 (inactive)
CCOC(=O)C1=C(C)NC2=C(C(=O)c3ccccc32)C1c1cccc(F)c1 (stereo unspecified)	-1.25 (inactive)
Nc1cccc(CCc2nc3ccccc3[nH]2)c1	1.56 (inactive)
COC(=O)c1ccccc1N(C)C(=O)c1cc(OC)c(OC)c(OC)c1	-0.98 (inactive)

Structure (SMILES)	z-score
Cc1c(C#N)c(NC(=O)c2ccc(Cl)cc2)n(CC2CC2)c1C	0.46 (inactive)
CCOc1ccc(S(=O)(=O)Nc2ccncc2)c(C)c1C	0.59 (inactive)
Cc1ccc(-c2nnc(Nc3ccccc3)c3ccccc23)cc1S(=O)(=O)NCCO	0.4 (inactive)
COc1ccc2c(c1)CCc1sc(N)nc1-2	-2.97 (inactive)
CCOC(=O)/C(=N\Nc1ccccc1)c1csc(N)n1	0.02 (inactive)
c1ccc(NCc2ccc3c(c2)OCO3)nc1	-1.56 (inactive)
CCOc1ccccc1C1C2=C(CCCC2=O)Nc2nnnn21 (stereo unspecified)	2.2 (inactive)
O=c1n(Cc2ccccc2)c2ccccc2n1Cc1ccccc1	-0.36 (inactive)
CCOC(=O)C1Cn2c(nc3c(c2=O)C(C)(CC)Cc2ccccc2-3)S1 (stereo unspecified)	3.52 (active)
O=C1CC(c2nc3ccccc3n2Cc2ccc(F)cc2)CN1c1ccccc1 (stereo unspecified)	5.55 (active)
c1ccc2c(-c3csc(-c4ccc5c(c4)OCCO5)n3)csc2c1	-0.77 (inactive)
Cc1[nH]cc(Br)c(=O)c1OCC(=O)O	4.04 (active)
CC1(C)CC2(CC(C)(c3csc(Nc4ccccc4)n3)OC2=O)C(=O)O1 (stereo unspecified)	1.11 (inactive)
COC(=O)c1ccc([C@@H]2Nc3ccc(F)cc3[C@@H]3C=CC[C@@H]32)cc1	0.68 (inactive)
Cc1cc(C)c2c(n1)sc1c(=O)n(C)cnc12	1.74 (inactive)
Cc1nn(Cc2ccc(C(=O)NCc3ccccn3)o2)c(C)c1[N+](=O)[O-]	1.35 (inactive)
O=[N+]([O-])c1cc(Br)cnc1Sc1n[nH]c(-c2cccs2)n1	-0.81 (inactive)
C=CCSc1nc(Nc2ccc(Cl)cc2)c2cnc(N3CCOCC3)nc2n1	0.68 (inactive)
c1cc(CNCc2ccc3c(c2)OCO3)ccn1	3.21 (active)
CN(C)c1ccc(/C=C2\CCC/C(=C\c3ccc(N(C)C)cc3Cl)C2=O)c(Cl)c1	3.37 (active)
O=C1c2oc3ccccc3c(=O)c2C(c2cccc(O)c2)N1Cc1ccccc1 (stereo unspecified)	0.58 (inactive)
COc1ccc(-c2csc3nc(-c4ccccc4F)oc(=O)c23)cc1OC	0.98 (inactive)

Structure (SMILES)	z-score
O=C(CSc1nc(-c2ccc(F)cc2)cc(C(F)(F)F)n1)N1CCOCC1	-0.77 (inactive)
Cn1c(N2CCCCC2)nc2c1c(=O)n(Cc1ccc(Cl)cc1Cl)c(=O)n2C	-1.04 (inactive)
Cc1ccc(N2C(=O)c3oc4ccccc4c(=O)c3C2c2cccnc2)nc1 (stereo unspecified)	3.52 (active)
CCOC(=O)c1c(C)n(CCOc2ccc(F)cc2)c2ccc(O)cc12	4.76 (active)
C=CCn1c(SCc2nc3ccccc3[nH]2)nnc1-c1ccccc1	4.03 (active)
CCCCc1ccc(S(N)(=O)=O)cc1	-0.91 (inactive)
Cc1[nH]nc(NCc2ccccc2)c1[N+](=O)[O-]	-1.14 (inactive)
N#Cc1sc(SCc2ccccc2)c2c1CC(c1ccccc1)CC2=O (stereo unspecified)	0.58 (inactive)
COC(=O)/C=C(\Nc1ccccc1Oc1ccc(Cl)cc1Cl)C(=O)OC	2.01 (inactive)
O=C1/C(=C/c2ccc3c(c2)OCO3)CCC/C1=C\c1ccc2c(c1)OCO2	-1.56 (inactive)
Cc1nn2c3c(cnc2c1-c1ccc(F)cc1)C(=O)CC(c1cccc(Cl)c1)C3 (stereo unspecified)	0.34 (inactive)
c1ccc(C2=Nc3cccc4cccc(c34)N2)cc1	-0.61 (inactive)
CC1CC(=O)Nc2ccccc2N1C(=O)Nc1cccc(Cl)c1Cl (stereo unspecified)	-0.93 (inactive)
CCN(CC)C(=O)c1c(NC(=O)c2cccs2)sc2c1CCCCC2	-1.54 (inactive)
Cc1oc2cc(Br)c(O)cc2c1C(=O)OC(C)C	3.81 (active)
Oc1ccccc1-c1nc(/C=C/c2ccc(F)cc2)no1	-0.19 (inactive)
CCc1ncc(C(O)c2ccccc2)n1C (stereo unspecified)	-0.48 (inactive)
COCCOC(=O)C1=C(C)NC2=C(C(=O)CC(C)(C)C2)C1c1ccc(Br)cc1 (stereo unspecified)	-0.9 (inactive)
C=CCOc1ccc(C2c3c(oc4ccccc4c3=O)C(=O)N2c2nncs2)cc1 (stereo unspecified)	-1.03 (inactive)
COc1ccc(-c2c(-c3ccccc3)oc3ncnc(N)c23)cc1	4.1 (active)
O=C1c2ccccc2C(=O)C1c1ccccc1F	20.4 (active)
COc1ccc(-c2cc(C(F)(F)F)nc(SCC(=O)NC3CCCC3)n2)cc1OC	1.64 (inactive)
